Measured values as given in PubChem BioAssay (NCATS).
Records with an inconclusive call do not appear. Activity calls are given as the source filed them. Calls come from the whole dose curve; as a rule, active = well fitted cell-killing curve with a large enough effect; inconclusive = small, poorly fitted or top-dose-only effect, or effect the other way; inactive = flat fitted curve, though single readings scatter.

Columns and labels:
Assay in all cases: Primary qHTS to identify gynecologic anti-cancer compounds using libraries of approved drugs and bioactive compounds (AID 1345084); note: nearly all actives have a fitted effect of over 55% in size
Conditions in all cases: Gynecologic cancer cell panel viability, ATPlite luminescence, 48 h; series mostly up to 57.5 µM
[1] = test system: OV90
Summary of the method: (§1)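 Five-concentration response, 48 h; readout is ATP-driven luciferase luminescence.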

[2] = test system: PA-1
Summary of the method: as §1

[3] = test system: SKOV3
Summary of the method: as §1

[4] = test system: Tov-21-G
Summary of the method: as §1

[5] = test system: Tov112D
Summary of the method: as §1
% is set by controls: 0 for no effect and ±100 for the full control effect.

C=C(C)[C@@H]1CC[C@]2(CO)CC[C@]3(C)[C@H](CC[C@@H]4[C@@]5(C)CC[C@H](O)C(C)(C)[C@@H]5CC[C@]43C)[C@@H]12
inactive: Potency [1] | Potency [2] | Potency [3] | Potency [4] | Potency [5]

CC[C@@H](Nc1c(Nc2cccc(C(=O)N(C)C)c2O)c(=O)c1=O)c1ccc(C)o1
inactive: Potency [1] | Potency [2] | Potency [3] | Potency [4] | Potency [5]

O=C(O)c1cc(O[C@@H]2O[C@H](CO)[C@@H](O)[C@H](O)[C@H]2O)ccc1O
inactive: Potency [1] | Potency [2] | Potency [3] | Potency [4] | Potency [5]

Cc1cn2cc(CC(=O)N3CCC4(CC3)CN(Cc3ccc(-n5nccn5)cc3Cl)C4)nc2s1
inactive: Potency [1] | Potency [2] | Potency [3] | Potency [4] | Potency [5]

C[C@@]1(C(=O)O)CCC[C@@]2(C)C3=CC[C@H]4C[C@@]3(CC[C@H]12)CC4(O)CO (stereo not given in full)
inactive: Potency [1] | Potency [2] | Potency [3] | Potency [4] | Potency [5]

O=C(OC[C@H]1O[C@@H](Oc2ccccc2COC(=O)C2(O)C=CCCC2O)[C@H](O)[C@@H](O)[C@@H]1O)c1ccccc1 (stereo not given in full)
inactive: Potency [1] | Potency [2] | Potency [3] | Potency [4] | Potency [5]

C=C1CC[C@]2(C(=O)O[C@@H]3O[C@H](CO)[C@@H](O)[C@H](O)[C@H]3O)CC[C@]3(C)C(=CCC4[C@@]5(C)C[C@H](O)[C@@H](O[C@@H]6O[C@H](C(=O)O)[C@@H](O)[C@H](O)[C@H]6O)[C@](C)(C=O)C5CC[C@]43C)C2C1 (stereo not given in full)
inactive: activity change, negative = cytotoxicity [1] 2.48% [at 11.6 µM] | activity change, negative = cytotoxicity [2] 8.86% [at 11.6 µM] | activity change, negative = cytotoxicity [3] -9% [at 11.6 µM] | activity change, negative = cytotoxicity [4] 6.07% [at 11.6 µM] | activity change, negative = cytotoxicity [5] 5.76% [at 11.6 µM]

C=C1CC[C@@H]2C(C)(C)CCC[C@@]2(C)[C@@H]1CC/C(=C/C(=O)OC)COC(C)=O
inactive: Potency [1] | Potency [2] | Potency [3] | Potency [4] | Potency [5]

CC(=O)/C=C/[C@H]1[C@](C)(O)[C@@H](O)[C@H](O)C2C(C)(C)CCC[C@@]21C (stereo not given in full)
inactive: Potency [1] | Potency [2] | Potency [3] | Potency [4] | Potency [5]

C[C@H]1CC[C@H]2[C@@H](C=C[C@@](C)(O)[C@]2(C)C(=O)CCO)C1
inactive: Potency [1] | Potency [2] | Potency [3] | Potency [4] | Potency [5]

COc1cc(/C=C/C(=O)O[C@H]2[C@@H]3C=CO[C@@H](O[C@@H]4O[C@H](CO)[C@@H](O)[C@H](O)[C@H]4O)[C@@H]3[C@@]3(CO)O[C@@H]23)ccc1O
inactive: Potency [1] | Potency [2] | Potency [3] | Potency [4] | Potency [5]

CC(=O)OCC(Cc1ccccc1)NC(=O)C(Cc1ccccc1)NC(=O)c1ccccc1 (stereo not given)
inactive: Potency [1] | Potency [2] | Potency [3] | Potency [4] | Potency [5]

COc1ccc(CC(=O)NCc2ccccc2-c2ccccc2C(=O)NCCc2cccnc2)cc1
inactive: Potency [1] | Potency [2] | Potency [3] | Potency [4] | Potency [5]

CCNC(=O)C1CC(F)(c2ccc(CN3CCCC3)c(F)c2)C1 (stereo not given)
inactive: Potency [1] | Potency [2] | Potency [3] | Potency [4] | Potency [5]

COC(=O)C1C(c2ccc(O)cc2)C(C(=O)O)C1c1ccc(O)cc1 (stereo not given)
inactive: Potency [1] | Potency [2] | Potency [3] | Potency [4] | Potency [5]

COc1c2cc(c(O[C@@H]3O[C@H](CO)[C@@H](O)[C@H](O)[C@H]3O)c1OC)CCCCC(O)CCc1ccc(O)c-2c1 (stereo not given in full)
inactive: Potency [1] | Potency [2] | Potency [3] | Potency [4] | Potency [5]

CC1=CC(=O)[C@]2(O[C@@H]3O[C@@H](C)[C@H](O)[C@@H](O)[C@H]3O)C=CO[C@@H](O[C@@H]3O[C@H](CO)[C@@H](O)[C@H](O)[C@H]3O)[C@H]12
inactive: Potency [1] | Potency [2] | Potency [3] | Potency [4] | Potency [5]

CC1=C(C(=O)OC2OC(COC3OC(CO)C(O)C(O)C3O)C(O)C(O)C2O)C(C)(C)CCC1 (stereo not given)
inactive: Potency [1] | Potency [2] | Potency [3] | Potency [4] | Potency [5]

O=C(NC1Cc2ccccc2N(C[C@@H](O)CO)C1=O)c1cc2cc(Cl)sc2[nH]1 (stereo not given in full)
inactive: Potency [1] | Potency [2] | Potency [3] | Potency [4] | Potency [5]

C=C1CCC2[C@](C)(CO)CCC[C@@]2(C)[C@@H]1CCC1=CCOC1=O (stereo not given in full)
inactive: Potency [1] | Potency [2] | Potency [3] | Potency [4] | Potency [5]

Cc1nc2cc(-c3cc(F)cc(C#N)c3)ccc2s1
inactive: Potency [1] | Potency [2] | Potency [3] | Potency [4] | Potency [5]

COc1cccc(OC)c1-c1ccc(C[C@H](NC(=O)c2c(Cl)cccc2Cl)C(=O)O)cc1
inactive: Potency [1] | Potency [2] | Potency [3] | Potency [4] | Potency [5]
